Among all 340,000 compounds or so, about 6,400 (1.9%) were called active. Roughly 4% stayed inconclusive and do not appear here. The entries come from a sample that favours actives as a whole. Unmarked numbers belong to inactive results. The call rests on the fitted dose curve; in most records, active means well fitted falling curve with a large enough effect; inconclusive means small, poorly fitted or top-dose-only effect; inactive means no such curve, though single readings can be large or run the other way.
Potency means the concentration at half of the fitted maximal effect.

ATP-dependent Clp protease proteolytic subunit (Bacillus subtilis (strain 168)), sequence (P80244 whole entry, looked up): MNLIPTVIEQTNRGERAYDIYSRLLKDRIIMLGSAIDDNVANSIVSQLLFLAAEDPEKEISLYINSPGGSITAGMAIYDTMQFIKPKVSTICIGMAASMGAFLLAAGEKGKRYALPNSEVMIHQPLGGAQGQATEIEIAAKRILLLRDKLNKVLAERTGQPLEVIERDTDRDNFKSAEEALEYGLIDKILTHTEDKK

This test has as its target ATP-dependent Clp protease proteolytic subunit (Bacillus subtilis (strain 168)) (UniProt P80244). The experiment in a line: qHTS Assay for Activators of ClpP. Further: the source files actives as falling curves though it sought activators and does not explain the sign; nearly all actives have a fitted effect of over 65% in size. Conditions: purified B. subtilis ClpP, FRET peptide cleavage, 20 min; series mostly up to 57.5 µM; activity change, negative = active: at the top concentration. Put shortly: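 Buffer: 100 mM Tris/HCl pH8, 100 mM KCl, 0.05% low protease BSA, 2.5% glycerol, 0.01% Tween-20. ClpP 10 microg/mL final; 20 min RT; delta FRET normalized to ADEP and DMSO controls.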
For the compound `O=C(NCc1ccccc1)c1ccc2c(c1)nc1n2CCCCC1`, the “activity change, negative = active” value is -5.59%.
Consider `CN1OC[C@@H]2CN(C(=O)c3ccc(-c4ccccc4)cc3)[C@H](c3ccc(-c4cccc(F)c4)cc3)C[C@@H]21`, for which the “activity change, negative = active” value is -1.14%.
As for `Fc1ccc2cnc(-c3ccccc3)cc2c1`, the “activity change, negative = active” value is -20%.
Consider `CN(CCC#N)c1ccc(C=O)cc1`, for which the “activity change, negative = active” value is -10.3%.
As for `CCN(CC)c1ncnc2c1ncn2[C@H]1CN(Cc2cccs2)C[C@@H](CO)O1`, the “activity change, negative = active” value was 1.98%.
On the same count and under the same terms, the figure for `COC(=O)c1c(C)cc(O)c(C)c1O` is -3.9%.
Turning to `O=C(Cn1c(=O)n(-c2ccc(F)cc2)c(=O)c2sc3ccccc3c21)NC1CCCC1`, the “activity change, negative = active” value was 4.1%.
In the case of `CCCCCNC(=O)C1C(=O)Nc2ccccc2C(=O)N1C(C)(C)C` (stereo not drawn), the “activity change, negative = active” value is -9.04%.
For the compound `CCCC(=O)Nc1ccc(C(=O)N/N=C/c2ccc[nH]2)cc1`, the “activity change, negative = active” value was 1.82%.
On the same count and under the same terms, the figure for `COc1cccc(CNc2nc(NCc3cccs3)nc3ccsc23)c1` is -17.3%.
`Cc1nnc(SCC(=O)N2c3ccccc3C(C)(c3ccc(Cl)cc3)CC2(C)C)s1` (stereo not drawn): the Potency is 31.6 µM (active).
On to `N#Cc1c(N)n(CCOC(=O)c2ccc(Cl)cc2)c2nc3ccccc3nc12`, for which the Potency is 28.2 µM (active).
In the case of `Cc1ccc(S(=O)(=O)N2[C@@H](Cc3ccccc3)CO[C@H]2CC(=O)OCc2ccccc2)cc1`, the “activity change, negative = active” value was -0.866%.
The same measure, in the same setting: the figure for `COc1cccc(-c2nnc(SCC(=O)N3CCC(C)CC3)o2)c1` is -1.81%; for `COc1cccc(NC(=O)CSc2nnc(-c3cccnc3)o2)c1` it is -1.16%.
On to `CC(=O)N1Cc2cc(C(=O)NCc3cccc(F)c3)nc(-c3cccc(C4=CCCCC4)c3)c2[C@H]1CCO`, for which the “activity change, negative = active” value is -5.83%.
As to `O=C1c2cccc3cccc(c23)N1CN1CCN(c2ccccn2)CC1`, the “activity change, negative = active” value was 10.9%.
For the compound `Cc1ccnc(N2CCC(C(=O)NC3CCCCCC3)CC2)n1`, the Potency is 25.1 µM (active).
Regarding `CCOC(=O)[C@]12CCC=C1N(Cc1cccc3ccccc13)C(=O)[C@H](CC(=O)NCc1cccc(C(F)(F)F)c1)C2`, the “activity change, negative = active” value was -21.3%.
Consider `CC1(c2ccccc2)CC(C)(C)N(C(=O)c2cc([N+](=O)[O-])cc([N+](=O)[O-])c2)c2ccccc21` (stereo not drawn), for which the “activity change, negative = active” value was 0.813%.
For `Cc1ccc(C2C=C(c3ccc(Cl)cc3)Nc3nc(NC(=O)CCC(=O)O)nn32)cc1` (stereo not drawn), the Potency is 6.31 µM (active).
For `COc1ccc(C(=O)Nc2nc(-c3ccc(S(=O)(=O)N4CCOCC4)cc3)cs2)cc1`, the “activity change, negative = active” value is -13%.
Take `CC(CN1CCOCC1)OC(=O)c1ccc(Cl)cc1Cl` (stereo not drawn): the “activity change, negative = active” value was 1.92%.
For `CCOc1ccc(Cl)cc1-c1cc(C(=O)NCc2cccs2)[nH]n1`, the “activity change, negative = active” value was 0.129%.
The same measure, in the same setting: the figure for `C=C1C(=O)OC2C1CCC(C)=CCCC1(C)OC21` (stereo not drawn) is -0.985%; for `CC(C)CN1CCC1(C)C(=O)Nc1ccc(OC(F)F)cc1` (stereo not drawn) it is -0.236%; for `Cc1ccc2c(c1)c1ncn(CCC3=CCCCC3)c(=O)c1n2C` it is -29.4%.
For the compound `COC(=O)c1cnn2c(C(F)(F)F)cc(-c3ccco3)nc12`, the Potency was 28.2 µM (active).
On to `COc1cccc(C(=O)c2cc3ccc(O)cc3oc2=O)c1`, for which the “activity change, negative = active” value was -2.45%.
Still for that read-out and setting: the figure for `CN(C)c1ccc(/C=C/c2sc3ccccc3[n+]2C)cc1` is 0.862%.
Consider `CCN(C(=O)COc1cccnc1[N+](=O)[O-])C1CCS(=O)(=O)C1` (stereo not drawn), for which the Potency was 28.2 µM (active).
As to `CC(C)(C)C(=O)c1c(N)[nH]c(C(=O)c2ccccc2)c1-c1ccc(F)cc1`, the “activity change, negative = active” value was 0.365%.
On the same count and under the same terms, the figure for `O[C@@H]1C[C@H](c2ccccc2)N(Cc2cccs2)C[C@H]1n1cc(C2CC2)nn1` is 1.89%.
Regarding `CCOc1ccccc1NC(=O)Cn1c(=O)n(Cc2ccco2)c(=O)c2sc3ccccc3c21`, the “activity change, negative = active” value was -14.3%.
Still for that read-out and setting: the figure for `O=C(CSC1=Nc2ccccc2C2=NC(CC(=O)NCc3ccco3)C(=O)N12)NCc1ccco1` (stereo not drawn) is -15.2%.
For `CC(C)(C)C1CCC(=NNC(=O)c2ccc(Br)o2)CC1` (stereo not drawn), the “activity change, negative = active” value was -0.0122%.
With `COc1ccc(S(=O)(=O)N2CCOCC2)cc1NC(=O)CC1CC2CCC1C2` (stereo not drawn), the “activity change, negative = active” value was -3.72%.
Same read-out and setting: the figure for `CC1(C(=O)NCC2CCOCC2)Cc2c(-c3cccc(C(N)=O)c3)ccnc2O1` (stereo not drawn) is -12.4%.
For the compound `Cc1ccc(CNC(=O)CSC2=Nc3ccccc3C3=NC(C)C(=O)N23)cc1` (stereo not drawn), the “activity change, negative = active” value was 4.27%.
Consider `CCc1nc(N2CCN(C(C)=O)CC2)c2c3c(sc2n1)CCCC3`, for which the “activity change, negative = active” value was -4.18%.
For the compound `O=C(c1ccc(Cl)cc1)n1cnc2ccccc21`, the “activity change, negative = active” value is -0.0228%.
As to `CCc1nc2ccc(C(=O)NC3CCN(Cc4ccccc4)CC3)cn2c1N(C)CCN1CCOCC1`, the “activity change, negative = active” value was -10.1%.
For the compound `COc1ccc(Cl)cc1-n1c(CCC(=O)O)ccc1-c1ccc(C)cc1`, the “activity change, negative = active” value was 0.0453%.
As for `O=C(Nc1ccccc1-c1nnn(CC(=O)N2CCCc3ccccc32)n1)c1cccc(Cl)c1`, the Potency was 20 µM (active).
`COc1cccc(-c2ccc(C#N)c(SCC(=O)NCCc3ccc(Cl)cc3)n2)c1`: the Potency was 35.5 µM (active).
As to `CCCNc1ncnc2c1c(-c1ccccc1)cn2-c1ccc(OCC)cc1`, the Potency is 25.1 µM (active).
Consider `Cc1ccc(O)c(CCc2ccccc2)n1`, for which the Potency was 28.2 µM (active).
As for `Cc1ccc(C2=NN(C(=O)COc3ncnc4ccccc34)C(c3ccco3)C2)cc1` (stereo not drawn), the “activity change, negative = active” value is 0.222%.
On to `COc1cccc(C(NC(C)=O)c2nc(-c3ccccc3OC)cs2)c1` (stereo not drawn), for which the “activity change, negative = active” value is -2.87%.
The same measure, in the same setting: the figure for `OCCc1ccc(NCCc2ccco2)cc1` is -2.59%.
On to `O=C(COC(=O)c1cc(S(=O)(=O)N2CCOCC2)ccc1Cl)NCCc1ccccc1`, for which the “activity change, negative = active” value is 0.437%.
Consider `Cc1ccc(S(=O)(=O)N2CCN(c3nc(-n4cnc5ccccc54)nc4ccccc34)CC2)cc1`, for which the “activity change, negative = active” value was -24.6%.
`CC(C(=O)O)N1C(=O)c2cccc3cccc1c23` (stereo not drawn): the “activity change, negative = active” value is -2.92%.
Take `CSc1ccc(CNC(=O)C2(C)CCCN2C)cc1` (stereo not drawn): the “activity change, negative = active” value is -1.05%.
Same read-out and setting: the figure for `COC(=O)c1ccc2nc(-c3cccc(Br)c3)c(Cc3ccccc3C(F)(F)F)n2c1` is -11.9%.
`COc1ccccc1CNC(=O)c1ccc(NC(=O)N2CC(C)Sc3ccccc32)cc1` (stereo not drawn): the “activity change, negative = active” value was -7.1%.
In the case of `Cc1cccn2c(=O)c3cc(C(=O)N4COCC4(C)C)n(C)c3nc12`, the Potency is 28.2 µM (active).
In the case of `CCN1C(=O)[C@H]2[C@@H](c3ccc(SC4CCCCC4)c(OC)c3)N[C@@](Cc3ccccc3)(C(=O)OC)[C@H]2C1=O`, the Potency was 35.5 µM (active).
On to `Cc1cccc(N(CC(=O)Nc2ccc(-c3nc4ccc(C)cc4s3)cc2)S(C)(=O)=O)c1`, for which the Potency was 15.8 µM (active).
For the compound `CC(=O)OCC(C)n1c(=O)c2ccccc2n1C(C)=O` (stereo not drawn), the “activity change, negative = active” value was 7.13%.
For `CCCCCC(=O)N1CCN(S(=O)(=O)c2ccc3c(c2)OCCCO3)CC1`, the Potency is 28.2 µM (active).
Take `O=C(Nc1ccc(Cl)cc1)c1csc([C@H]2C[C@H](O)[C@@H](CO)O2)n1`: the “activity change, negative = active” value was 0.0111%.
Same read-out and setting: the figure for `CCc1nc2ccc(C(=O)NC3CCN(Cc4ccccc4)CC3)cn2c1N(CC)CCOC` is -1.6%.

These data come from PubChem BioAssay AID651965 (National Center for Advancing Translational Sciences (NCATS), 2013).
